# Screens from PubChem.
# Shown are actives, neighbours in structure and some others; about 20% of the full set was active somewhere.
# Pf growth 96h = Primary qHTS for delayed death inhibitors of the malarial parasite plastid, 96 hour incubation | P. falciparum luciferase reporter growth, 96 h | Potency, µM (titrated, usually from 28.7 µM), for inactives: top-dose activity change, negative = inhibition, most hits filed as inhibitors | actives 6.9% (n = 320,000); note: potency is the fitted concentration of half-maximal effect; % is set by controls: 0 for no effect and ±100 for the full control effect
#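 Erythrocytes infected with luciferase-expressing P. falciparum were dispensed at 2% hematocrit and 0.05% parasitemia (final), then incubated with compounds 96 hours at 37 C in 5% CO2. Luminescence after detection reagent addition reported growth.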
# HCMV inh = qHTS Assay for inhibitors of the human cytomegalovirus (HCMV); activity change, negative = inhibition, % at 57.5 µM; AID 1259415, 2018; actives 4.5% (n = 410,000); HFF cells, HCMV-luciferase reporter, 72 h; active compounds read low; in the data active = activity change below about -60%; inconclusive = no clear call, values can overlap the other calls; inactive = above about -39%; note: % is set by controls: 0 for no effect and ±100 for the full control effect
#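 Compounds were evaluated in HFFs infected with an HCMV luciferase reporter virus (MOI 1 PFU/cell). Luciferase in lysates collected 72 h post infection served as the replication measure.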
# Shiga toxin inh = A qHTS for Small Molecule Inhibitors of Shiga Toxin; actives 9.2% (n = 290,000); Vero cells, Shiga toxin protein synthesis inhibition reporter; inhibition, % at 38.7 µM; in the data active = inhibition mostly above about 28%, no sharp cut-off; inactive = mostly below about 43%; note: 0% is about no effect
# CHX counter = Cycloheximide Counterscreen for Small Molecule Inhibitors of Shiga Toxin; max response, %; cell reporter, cycloheximide protein synthesis inhibition counterscreen; actives 12% (n = 300,000); AID 2314, 2010; in the data active = max response mostly above about 13%, no sharp cut-off; inactive = mostly below about 14%; note: read at 38.3 µM for the half of the compounds with a filed dose; 0% is about no effect
# Pf growth 48h = Primary qHTS for delayed death inhibitors of the malarial parasite plastid, 48 hour incubation | actives 5.9% (n = 310,000) | Potency, µM (doses to about 28.7 µM), for the others: at the highest dose activity change, negative = inhibition, usual class: inhibitors | AID 504832, 2011 | P. falciparum luciferase growth in erythrocytes, 48 h; note: potency is the fitted concentration of half-maximal effect; % is set by controls: 0 for no effect and ±100 for the full control effect
#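 In quantitative HTS format, infected erythrocytes bearing luciferase-reporter parasites were treated for a single generation at 37 C. Luminescence after adding detection reagent served as the growth measure.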
# Active calls of the source: *; ? = inconclusive; · = not tested or not shown; [ ] = another dose, or the depositor's remark. Unless noted, calls come from the whole dose curve; as a rule, active = well fitted inhibition curve with a large enough effect; inconclusive = small, poorly fitted or top-dose-only effect, or another doubt; inactive = no such curve, though single readings can be large or run the other way.
SMILES,Pf growth 96h,HCMV inh,Shiga toxin inh,CHX counter,Pf growth 48h
CCN(C(=O)Nc1cn(CC(C)C)c(=O)c2ccccc12)c1cc(C)ccc1C,·,-3.4,·,·,·
Cc1ccc(-c2nc(CN(C)C(C3CC3)C3CC3)c(C)o2)cc1,-19.4%,59.5,21.5,12.8,-6.5%
CC(=O)Nc1ccc(C(=O)Nc2ccc3c(c2)N(C2CCCC2)C(=O)c2ccccc2S3)cc1,·,-83.2*,·,·,·
O=C(NCc1ccco1)c1cc2c(s1)CCCCC2,·,68.0,114.6*,57.1*,29.9%
CCCCc1ccc(-c2nc(NC(=O)C3C4CCC(O4)C3C(=O)O)sc2C)cc1 (centres undefined),97.9%,·,58.2*,44.1*,33.3%
Cc1cc(C)n(CC(=O)N/N=C/c2c[nH]c3ccccc23)n1,25.7%,25.1,-3.0,1.2,33.8%
O=c1[nH]cc(S(=O)(=O)NCc2ccccc2)c(=O)[nH]1,25.4%,-18.4,-2.4,9.2,27.2%
Cc1ccc(CN(C(=O)c2csnn2)C(C(=O)NC2CCCC2)c2ccc(C)o2)cc1 (centres undefined),-15.6%,-34.3,-4.0,0.9,14.7µM*
Fc1ccc(CNc2nc(-c3cccnc3)nc3ccccc23)cc1,?,17.6,-5.9,7.0,11.7µM*
COC(=O)c1ccc(C(=O)Nc2ccc(N)cc2N)cc1,-9.2%,-24.7,5.7,-3.4,4.15µM*
CN1CCN(C(c2ccccn2)c2cc(Cl)c3cccnc3c2O)CC1 (centres undefined),?,-14.0,15.5,-0.8,4.65µM*
CCCOC(=O)CSc1nc(N)c(C#N)c(CC)c1C#N,?,14.0,-4.6,-1.2,?
COC(=O)C1(C)NC(c2cccc(C)c2)C2C(=O)N(c3ccc(F)cc3)C(=O)C21 (centres undefined),3.7µM*,-1.8,-7.3,-5.1,-4.0%
O=C(Nc1ccc(N2CCN(C(=O)c3ccccc3)CC2)c(Cl)c1)c1ccco1,-21.7%,-32.8,-9.3,-2.8,8.28µM*
COc1cc(NC(=S)N2CCN(c3ccccn3)CC2)cc(OC)c1OC,-22.9%[5.75 µM],-31.9,-0.6,-3.4,1.4%
Cc1nn(-c2ccc3ccccc3c2)c(=O)c2ccccc12,54.4%,71.1,114.9*,51.0*,178.1%
O=S(=O)(Nc1cc(Sc2cccc3cccnc23)c(O)c2ccccc12)c1ccccc1,242.6%,-100.4*,52.9*,20.8,3.29µM*
O=C(OOC(=O)c1ccccc1)c1ccccc1,-11.0%,·,-12.9,-6.8,-4.0%
COc1ccc(NC(=O)c2cccc(OC(F)F)c2)cc1Cl,·,55.2,130.9*,39.3*,193.1%
O=C(O)c1ccc(COc2ccc3ccccc3c2)o1,376.1%,24.1,93.8*,42.3*,121.0%
CCOc1ccc(NC(=O)N(C(C)C)C2CCN(C(C)=O)CC2)cc1,·,-16.9,·,·,·
Nc1ccc(OCc2ccccc2)cc1,?,56.9,36.2*,17.1*,67.9%
Cc1cc(O)ccc1Nc1nc(-c2cccnc2)cs1,?,-24.0,51.2*,31.0*,199.8%
CCCC1(C(=O)OCC)NC(c2ccc(N(C)C)cc2)C2C(=O)N(c3ccccc3)C(=O)C21 (centres undefined),·,31.1,8.0,-0.7,?
C=CCN1C=CC(=CC=C(C#N)C#N)C=C1,49.2%,27.5,74.1*,20.8*,57.0%
SMILES,Pf growth 96h,HCMV inh,Shiga toxin inh,CHX counter,Pf growth 48h
CCCn1c(C)cc(C(=O)COC(=O)CN=C2NS(=O)(=O)c3ccccc32)c1C,29.7%,?,7.2,-1.2,24.6%
Cc1ccccc1NC(=O)N1C2CCCC1CC(NC(=O)C1CC1)C2 (centres undefined),9.28µM*,-1.4,-6.9,-3.2,-0.2%
COc1ccc(-c2c3c(nc4sc5c(=O)[nH]c(C)nc5c24)CCC3)cc1,?,-88.4*,-11.6,-4.0,-12.5%
CC(=O)Nc1ccc(NC(=O)CSc2ccc3nnc(-c4ccccn4)n3n2)cc1,0.4%,-26.6,-5.2,0.6,2.0%
C[C@@H]1CN([C@H](C)CO)C(=O)CCCn2nncc2CO[C@@H]1CN(C)S(=O)(=O)c1ccc(C#N)cc1,·,-0.7,·,·,·
CCCn1c(N)c(C(=O)CSc2nnc3ccccn23)c(=O)n(C)c1=O,?,-24.6,·,·,-16.1%
O=C1N=C(N2CCOCC2)SC1=C1CCCCC1,?,24.3,81.2*,74.8*,1.6%
C/C(=N\O)c1ccco1,4.2%,?,·,·,29.9%
CN1C(=O)C(C)(C)c2cc(S(=O)(=O)N3CCCC3C(=O)Nc3ccc(F)cc3)ccc21 (centres undefined),·,-21.1,·,·,·
CC1CCN(C(=S)NCCc2ccccc2)CC1,191.3%,82.8,82.0*,30.3*,·
CC(=O)c1cccc(NC(=O)N2CCCC2C(=O)Nc2ccccc2C)c1 (centres undefined),?,-3.7,-2.5,-1.9,8.2%
O=C(O)/C=C/c1ccccc1,-8.9%,·,·,·,-5.9%
COC(=O)[C@]12CCCCC=C1N(CCC1=CCCCC1)C(=O)[C@H](CC(=O)NCCc1ccccc1OC)C2,·,10.8,·,·,·
COc1ccc(N2C(=O)c3ccccc3NC23CCCCC3)cc1,187.1%,8.8,51.9,26.0*,134.1%
Cc1ccc(Cl)cc1NC(=O)Cn1c(=O)n(CCC(=O)NCc2ccc3c(c2)OCO3)c(=O)c2sccc21,·,-15.3,·,·,·
O=C(NCc1csc(-c2cccs2)n1)C1CCCCC1,70.3%,-13.2,76.2*,28.6*,44.7%
COC(=O)c1ccc(NC(=O)C2CCN(C(=O)c3ccc(F)cc3)CC2)cc1,·,-0.3,·,·,·
N/C(=N\OC(=O)CCCOc1ccc(Cl)cc1Cl)c1ccccn1,?,4.5,4.5,4.9,13.9%
Cc1ccc(S(=O)(=O)N2CCN(C(=O)C(Cc3ccccc3)NC(=O)c3ccccc3)CC2)cc1 (centres undefined),8.28µM*,-22.7,·,·,?
Cc1ccc(-c2nn(Cc3ccccc3)cc2C(=O)N2CCN(c3ccccn3)CC2)cc1,?,6.6,·,·,13.1µM*
Nc1[nH]n2c(=O)c3c(nc2c1N=Nc1ccc(Cl)cc1)CCCC3,?,-95.3*,-6.8,-3.0,?
O=C(CSc1nc2ccccc2s1)Nc1ccc(N2CCOCC2)c(Cl)c1,?,34.3,12.0,1.0,16.9%
CC(=O)N[C@H]1C[C@@H]1c1ccccc1,13.0%,-32.1,-3.7,-1.6,20.3%
O=C1C2C(C(=O)N1/N=C/c1cc([N+](=O)[O-])ccc1O)C1C=CC2C12CC2 (centres undefined),?,74.2,-8.4,4.8,-22.0%
Cc1ccc(-c2c(C(=O)N/N=C/C3CC=CCC3)nnn2-c2nonc2N)cc1 (centres undefined),9.28µM*,-2.2,-5.0,-7.2,?
CCCC(=O)Nc1nc2ccc(OC)cc2s1,66.5%,-40.0,104.0*,74.8*,34.8%
C=CCN(CC=C)Cc1cc(=O)oc2cc(C)cc(C)c12,·,-13.0,·,·,·
